Experimental data taken from PubChem BioAssay (NCATS).
A number with no mark means an inactive call. Calls follow the shape of the dose curve; as a rule, active = well fitted curve in the direction sought with a large enough effect; inconclusive = small, poorly fitted or top-dose-only effect, or another doubt; inactive = no such curve, though single readings can be large or run the other way.

Test: Validation qHTS assay for inhibitors of Activation Induced Cytidine Deaminase (AID): UDG Counterscreen signal (AID 1347427); also: 0% is about no effect
Details: biochemical UDG counterscreen, fluorescence signal; series mostly up to 115 µM; activity, negative = inhibition: at the top concentration
In short: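 Fluorescence at 560 nm excitation, 665 nm emission reports UDG signal after 250 mM NaOH (2x) addition and 30 min. Enzymes (AID 1 uM, UDG 2 U/mL, at 4/3x) preincubated 10 min with compound, then 4 h with 4x 250 nM DJC20/DJC23 substrate at room temperature.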

Question: For `NC(=O)CC[C@H](N)C(=O)O`, which “activity, negative = inhibition” value is on record?
Answer: 3%

Question: For `CC(C)C[C@H](NC(=O)C1OC1C(=O)O)C(=O)NCCCCN=C(N)N` (some centres not stated), which “activity, negative = inhibition” value is on record?
Answer: -7.3%

Question: Which “activity, negative = inhibition” value does the source give for `C=CCn1c(=O)c2c(nc(-c3ccc(S(=O)(=O)O)cc3)n2C)n(C)c1=O` here?
Answer: 8.6%

Question: With `CC(N)(Cc1ccc(O)c(O)c1)C(=O)O` (configuration not stated) as the molecule, how does the “activity, negative = inhibition” value read?
Answer: -5.32%

Question: With `Cc1nc(N=Nc2ccc(S(=O)(=O)O)cc2S(=O)(=O)O)c(COP(=O)(O)O)c(C=O)c1O` as the molecule, how does the “activity, negative = inhibition” value read?
Answer: 4.82%

Question: With `OC[C@H]1O[C@H](n2cnc3c(N[C@H]4CCC[C@@H]4O)ncnc32)[C@H](O)[C@@H]1O` as the molecule, how does the “activity, negative = inhibition” value read?
Answer: 16%

Question: With `Cn1ccnc1` as the molecule, how does the “activity, negative = inhibition” value read?
Answer: 4.28%

Question: For `C=C1C[C@@]23CC[C@H]4[C@@](C)(CCC[C@@]4(C)C(=O)OC4OC(CO)C(O)C(O)C4O)[C@@H]2CC[C@]1(OC1OC(CO)C(O)C(O)C1OC1OC(CO)C(O)C(O)C1O)C3` (some centres not stated), which “activity, negative = inhibition” value is on record?
Answer: -4.22%

Question: For `COCc1nc2c([nH]1)c(=O)n(C)c(=O)n2CC(C)C`, which “activity, negative = inhibition” value is on record?
Answer: 8.1%

Question: Which “activity, negative = inhibition” value does the source give for `NC(N)=N[C@@H](CCC(=O)O)C(=O)O` here?
Answer: 8.05%

Question: With `COc1cc(C(O)C(=O)O)ccc1O` (configuration not stated) as the molecule, how does the “activity, negative = inhibition” value read?
Answer: 11.1%

Question: With `COc1cc2c(CCNC(C)=O)c[nH]c2cc1O` as the molecule, how does the “activity, negative = inhibition” value read?
Answer: 6.67%

Question: For `CCCc1c(-c2ccc(O)cc2)nn(-c2ccc(O)cc2)c1-c1ccc(O)cc1`, which “activity, negative = inhibition” value is on record?
Answer: 17.1%

Question: Which “activity, negative = inhibition” value does the source give for `NC(Cc1cccc(-c2ccccc2CP(=O)(O)O)c1)C(=O)O` (configuration not stated) here?
Answer: 12.9%

Question: For `Nc1ncnc2c1ncn2C1CCCO1` (configuration not stated), which “activity, negative = inhibition” value is on record?
Answer: -6.27%

Question: Which “activity, negative = inhibition” value does the source give for `C=C1C[C@@]23CC[C@H]4[C@@](C)(CCC[C@@]4(C)C(=O)O)[C@@H]2CC[C@]1(O)C3` here?
Answer: 8.6%

Question: With `N=C(N)c1ccc(N)cc1` as the molecule, how does the “activity, negative = inhibition” value read?
Answer: 1.22%

Question: With `c1ccc2c(c1)CC(N1CCN(c3cccc4c3OCCO4)CC1)C2` as the molecule, how does the “activity, negative = inhibition” value read?
Answer: -11%

Question: Which “activity, negative = inhibition” value does the source give for `CC(=O)[C@H]1CCC2C3CC=C4C[C@@H](OS(=O)(=O)O)CC[C@]4(C)C3CC[C@@]21C` (some centres not stated) here?
Answer: 13.3%

Question: With `C=CCN1CCc2c(cc(O)c(O)c2Cl)C(c2ccccc2)C1` (configuration not stated) as the molecule, how does the “activity, negative = inhibition” value read?
Answer: -4.33%

Question: For `CC[N+](CC)(CC)CC(=O)Nc1c(C)cccc1C`, which “activity, negative = inhibition” value is on record?
Answer: 9.32%

Question: For `C[N+](C)(C)CC=O`, which “activity, negative = inhibition” value is on record?
Answer: 13.5%

Question: For `Cc1ccc([N+](=O)[O-])cc1S(=O)(=O)N(C)C`, which “activity, negative = inhibition” value is on record?
Answer: -4.8%

Question: For `COc1ccccc1N1CCN(CCCCN2C(=O)c3ccccc3C2=O)CC1`, which “activity, negative = inhibition” value is on record?
Answer: -12.4%

Question: For `Nc1nc2[nH]c(=O)cnc2c(=O)[nH]1`, which “activity, negative = inhibition” value is on record?
Answer: -4.06%

Question: For `[Li+]`, which “activity, negative = inhibition” value is on record?
Answer: 13.1%

Question: For `O=C1OC(=O)C2C3CCC(O3)C12` (configuration not stated), which “activity, negative = inhibition” value is on record?
Answer: 14.3%

Question: For `CSC(=N)N`, which “activity, negative = inhibition” value is on record?
Answer: 9.51%

Question: For `CSc1nc(N)c2ncn([C@@H]3O[C@H](COP(=O)(O)OP(=O)(O)O)C(O)[C@H]3O)c2n1` (some centres not stated), which “activity, negative = inhibition” value is on record?
Answer: 14.3%

Question: For `CCCn1c(=O)c(C)cn2nc(N)nc12`, which “activity, negative = inhibition” value is on record?
Answer: 5.93%

Question: Which “activity, negative = inhibition” value does the source give for `COc1cc(CNC(=O)CCCCCCC(C)C)ccc1O` here?
Answer: 1.27%

Question: Which “activity, negative = inhibition” value does the source give for `O=C(O)C1CCCNC1` (configuration not stated) here?
Answer: 0.481%
